# Sampled rows, rich in hits. Any-hit rate of the full collection: about 3.1%.
# Tau FP inhib: qHTS for Inhibitors of Tau Fibril Formation, Fluorescence Polarization. Microtubule-associated protein tau (Homo sapiens), P10636. K18 P301L tau heparin fibrillization, Alexa594 FP, 6 h. Potency, µM (highest dose often 57.7 µM), inactives show at the highest dose activity, negative = inhibition, usual class: inhibitors. 0.39% of 280,000 active. AID 1468, 2008; note: nearly all actives have a fitted effect of over 55% in size
# Target sequence (P10636 561-689 P618L limits assumed): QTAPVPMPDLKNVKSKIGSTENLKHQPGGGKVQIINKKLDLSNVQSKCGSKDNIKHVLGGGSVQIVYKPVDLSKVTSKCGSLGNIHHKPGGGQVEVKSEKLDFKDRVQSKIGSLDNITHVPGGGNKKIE
#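 Compound effects on tau fibrillization are measured by Alexa 594 fluorescence polarization (ex 555, em 632 nm). K18 P301L tau is used at 15 uM with 0.24 uM labeled tracer, and 20 uM heparin induces aggregation over 6 hr at 37 C.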
# TR SRC2 fluor cs: Total Fluorescence Counterscreen for Inhibitors of the Interaction of Thyroid Hormone Receptor and Steroid Receptor Coregulator 2; TRb/SRC2 Texas Red total fluorescence interference; Potency, µM (highest dose often 106 µM), without a hit: top-dose fluorescence change, negative = quenching; 0.29% of 280,000 active; active = well fitted curve in either direction with a large enough effect; inconclusive = small, poorly fitted or top-dose-only effect
#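 Human TRβ ligand-binding domain (0.6 uM) and Texas Red SRC2 peptide (20 nM) in Tris buffer with 1 uM T3 and 5% DMSO were incubated with pinned compound for 5 hr at ambient temperature. Total fluorescence was computed as S + 2P (555/632 nm).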
# RGS12 GoLoco inh: qHTS Assay for Inhibitors of RGS12 GoLoco Motif Activity (Red Fluorophore); 0.44% of 230,000 active; Gai1:RGS12 GoLoco peptide FP, rhodamine, 10 min; AID 880, 2007; Potency, µM (highest dose often 61.6 µM), for inactives: top-dose activity, negative = inhibition, hits mostly inhibitors; active = well fitted inhibition curve with a large enough effect, not every such curve was filed as active; inactive = no such curve, though single readings can be large or run the other way; note: nearly all actives have a fitted effect of over 30% in size
# Target sequence (P63096 whole entry, looked up): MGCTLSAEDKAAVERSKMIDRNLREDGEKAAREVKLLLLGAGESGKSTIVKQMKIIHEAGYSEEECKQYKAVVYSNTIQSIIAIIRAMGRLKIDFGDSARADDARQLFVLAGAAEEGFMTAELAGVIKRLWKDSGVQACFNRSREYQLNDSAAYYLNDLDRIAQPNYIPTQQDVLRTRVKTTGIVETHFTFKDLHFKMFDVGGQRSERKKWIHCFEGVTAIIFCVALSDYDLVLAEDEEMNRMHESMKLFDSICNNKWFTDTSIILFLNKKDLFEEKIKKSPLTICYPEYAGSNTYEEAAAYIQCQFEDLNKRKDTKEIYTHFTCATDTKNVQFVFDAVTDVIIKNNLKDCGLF
# Tau fluor cs: Counterscreen qHTS for Inhibitors of Tau Fibril Formation, Fluorescence Polarization | tau K18 P301L Alexa594 fluorescence, heparin fibrillization | Potency, µM (series often up to 57.7 µM), for inactives: top-dose activity change, negative = decrease | 0.93% of 280,000 active | AID 1463, 2008; note: nearly all actives have a fitted effect of over 55% in size
#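 Human K18 P301L tau (15 uM unlabeled plus 0.24 uM Alexa 594-labeled, final) in 100 mM sodium acetate pH 7 was mixed with compound and 20 uM heparin and incubated 6 hr at 37 C.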
# TRb-SRC2 inh: qHTS for Inhibitors of the Interaction of Thyroid Hormone Receptor and Steroid Receptor Coregulator 2 | AID 1469, 2008 | 0.065% of 280,000 active | Thyroid hormone receptor beta (Homo sapiens), P10828 | Potency, µM (titrated, usually from 106 µM), inactives show at the top dose activity change, negative = inhibition, usual class: inhibitors | TRbeta-SRC2 peptide binding, fluorescence polarization; receptor liganded with 1 µM T3;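 note: plate controls were bound peptide for no effect and peptide without receptor for full effect; nearly all actives have a fitted effect of over 50% in size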
#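 A fluorescence polarization screen tested compounds at multiple concentrations against complex formation between 0.6 uM TRb ligand-binding domain and 20 nM Texas Red SRC2 peptide, with 1 uM T3 present; readout after 5 hr.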
# Tau fibril ThT: qHTS for Inhibitors of Tau Fibril Formation, Thioflavin T Binding; Microtubule-associated protein tau (Homo sapiens), P10636; recombinant tau K18 P301L (four-repeat tau fragment), heparin-induced fibrillization, ThT fluorescence; Potency, µM (highest dose often 57.4 µM), for the others: at the top dose activity, negative = inhibition, actives largely listed as inhibitors; 2.1% of 270,000 active; AID 1460, 2008; note: nearly all actives have a fitted effect of over 55% in size
#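 Heparin-induced (20 uM) aggregation of recombinant human K18 P301L tau, 15 uM unlabeled with 0.24 uM labeled, pH 7 acetate buffer, 6 hr at 37 C with compound. Fibrils quantified by 30 uM ThT fluorescence after 1 hr ambient incubation.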
# * hit, by the source's call; ? = inconclusive; nt = no result given; [ ] = dose if it differs, or a comment. Unless noted, calls come from the whole dose curve; as a rule, active = well fitted curve in the direction sought with a large enough effect; inconclusive = small, poorly fitted or top-dose-only effect, or another doubt; inactive = no such curve, though single readings can be large; an effect the other way counts as inactive or inconclusive. Unless noted, % is set by controls: 0 for no effect and ±100 for the full control effect; potency is the fitted concentration of half-maximal effect.
SMILES,Tau FP inhib,TR SRC2 fluor cs,RGS12 GoLoco inh,Tau fluor cs,TRb-SRC2 inh,Tau fibril ThT
COc1cccc(NC(=O)Cn2c(=O)n(Cc3ccc4c(c3)OCO4)c(=O)c3oc4ccccc4c32)c1,28.2µM*,-1.9%,nt,?,11.2%,?
CC(=O)Nc1ccc(S(=O)(=O)Oc2ccc(/C=C3\SC(N)=NC3=O)cc2)cc1,25.1µM*,-2.7%,-8.4%,-13.4%,12.1%,-16.6%
O=C(NCc1cccnc1)C(=O)NCC(c1cccnc1)N1CCN(c2ccccc2F)CC1 (centres undefined),-3.9%,100µM*[quencher],nt,-13.1%,-23.8%,-11.3%
Cc1[nH]c2ccccc2c1C(c1ccccc1)c1ccc(Cl)s1 (centres undefined),?,-1.8%,nt,7.08µM*[quencher],5.3%,?
CC(=O)NCC(=O)NC(C(=O)Nc1ccc2c(c1)OCCO2)c1ccccc1 (centres undefined),7.8%,0.1%,1.8%,-0.2%,-15.1%,-1.8%
N/C(COc1ccc(C(=O)O)cc1)=N\O,2.1%,1.8%,8.7%,-1.6%,2.1%,-4.3%
CCc1ccc2c(c1)/C(=N/N(C)C(=S)NC)C(=O)N2,-5.1%,-6.9%,11.4%,-23.8%,0.0%,31.6µM*
CNC(=O)c1ccc(Nc2nnc(-c3ccc(C)c(S(=O)(=O)N4CCCCC4)c3)c3ccccc23)cc1,?,-27.2%,nt,?,-3.7%,-8.2%
C=CC(C)(C)c1[nH]c2ccccc2c1C1=C(O)C(=O)C(c2c[nH]c3c(CC=C(C)C)cccc23)=C(O)C1=O,?,-14.3%,-6.5%,15.8µM*[quencher],-9.0%,14.1µM*
Cc1cccn2c(=O)c(C(=O)NCCCN3CCCCC3C)c(O)nc12 (centres undefined),-16.1%,17.8µM*[quencher],nt,-8.4%,-1.0%,-0.3%
Cn1cccc1/C=C1\SC(=Nc2cccc(O)c2)NC1=O,10.6%,-7.6%,33.9%,?,5.5%,7.08µM*
CSC1=NSC2=NC(=O)/C(=C/c3coc4ccccc4c3=O)C(=N)N12,?,?,15.8%,?,?,17.8µM*
Cc1cc(C(=O)N2CCN(C/C=C/c3ccccc3)CC2)cs1,6.5%,-2.5%,17.7%,2.2%,-23.7%,-1.3%
N#C/C(=C\c1ccc(O)c(O)c1)C(=O)NCCc1ccccc1,11.6%,-3.6%,10.9%,?,4.2%,?
CS(=O)(=O)c1cc([N+](=O)[O-])c(Sc2nc3ccccc3[nH]2)c([N+](=O)[O-])c1,-1.2%,-1.9%,7.94µM*,4.7%,7.3%,12.0%
CCOc1ccccc1NC(=O)CSc1nnc(CNC(=O)COc2ccc(Cl)cc2)o1,-2.7%,-2.8%,0.6%,-13.7%,1.9%,-4.7%
CC(=O)C1=C(O)C(=O)N(C)C1c1ccccc1[N+](=O)[O-] (centres undefined),?,-5.0%,5.7%,-14.0%,-2.8%,15.8µM*
Cc1cc2ccccc2n1CCNC(=O)c1ccc(Br)cc1,-2.7%,-1.9%,nt,?,-1.4%,?
O=C(CCCN1C(=O)/C(=C/c2cccs2)SC1=S)Nc1ccc(O)c(C(=O)O)c1,0.5%,-3.9%,-2.0%,?,0.6%,8.91µM*
Cc1cc2occ(CC(=O)Nc3nccs3)c2cc1C(C)C,-8.6%,-6.1%,0.7%,-20.4%,-2.3%,-1.0%
Cc1ccc(N2CCN(C(=O)NCc3noc4ccc(C)cc34)CC2)c(C)c1,4.8%,0.1%,nt,-25.6%,4.0%,?
c1ccc(OCc2nn3c(-c4ccco4)nnc3s2)cc1,5.4%,-1.6%,-0.1%,-2.4%,0.8%,-7.6%
O=C(NCc1ccccc1)C(c1ccc(F)cc1)N(Cc1ccco1)C(=O)c1ccccn1 (centres undefined),1.6%,0.5%,6.4%,-1.5%,-7.2%,-10.1%
